Compounds with a hit are over-represented: about 1.7% of the library has one in this group of screens.
MIN6 prolif: induces beta-cell replication in MIN6 cells | MIN6 cells proliferation, ATPlite luminescence, 48 h; cells starved in 0.2% serum; 100% = growth in 10% serum | proliferation, % at 10 µM | actives 0.29% (n = 330,000);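 active means compounds whose signal lies at least 3.5 SD above the mean of all wells on their plate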;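 further: 0% = DMSO-treated cells in low-serum medium and 100% = 10% serum control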
MOR-DOR ag: OPRM1-OPRD1 heterodimerization agonism; cells, luminescence; actives 0.3% (n = 340,000); activation, % at 9.3 µM; P35372+P41143; in the data active means activation above about 18%;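 further: 0% = vehicle-treated cells and 100% = reference agonist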
Target sequence (P35372 whole entry, looked up): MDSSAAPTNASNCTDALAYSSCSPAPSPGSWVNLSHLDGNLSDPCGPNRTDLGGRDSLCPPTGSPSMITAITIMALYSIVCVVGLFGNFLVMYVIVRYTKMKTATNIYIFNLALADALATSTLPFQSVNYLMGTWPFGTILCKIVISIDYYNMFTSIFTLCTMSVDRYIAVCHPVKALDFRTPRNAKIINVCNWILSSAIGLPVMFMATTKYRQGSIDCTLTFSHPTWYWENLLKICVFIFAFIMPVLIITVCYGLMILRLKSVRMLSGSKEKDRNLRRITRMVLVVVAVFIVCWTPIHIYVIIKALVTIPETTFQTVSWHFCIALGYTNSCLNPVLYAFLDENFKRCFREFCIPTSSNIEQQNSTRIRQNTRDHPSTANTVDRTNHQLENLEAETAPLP
Target sequence (P41143 whole entry, looked up): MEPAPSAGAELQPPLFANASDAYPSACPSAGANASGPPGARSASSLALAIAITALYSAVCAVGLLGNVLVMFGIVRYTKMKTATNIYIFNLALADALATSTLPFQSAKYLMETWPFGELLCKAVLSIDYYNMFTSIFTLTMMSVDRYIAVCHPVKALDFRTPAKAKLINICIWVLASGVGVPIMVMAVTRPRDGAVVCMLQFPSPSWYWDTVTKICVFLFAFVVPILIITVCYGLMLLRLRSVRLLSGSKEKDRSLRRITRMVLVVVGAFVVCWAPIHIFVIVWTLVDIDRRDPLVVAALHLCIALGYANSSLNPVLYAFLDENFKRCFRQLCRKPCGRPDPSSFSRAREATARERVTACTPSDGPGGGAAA
HTR5A inv ctr: HTR5A inverse agonism, opioid heterodimer counter-screen | AID 504634 | actives 0.083% (n = 340,000) | HTR5A cell line, luminescence | inhibition, % at 9.3 µM | P47898; in the data active means inhibition mostly above about 23%, no sharp cut-off; inactive means mostly below about 18%;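 further: 0% = cells with DMSO and 100% = no-cell wells with DMSO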
V-ATPase pH: regulators of yeast V-ATPase proton transport | actives 0.37% (n = 350,000) | S. cerevisiae, pHLuorin cytosolic pH fluorescence | AID 504577 | response, % at 10 µM; in the data active means response mostly above about 7.3%, no sharp cut-off; inactive means mostly below about 5.4%; further: actives read high
MOR-DOR inv ag: mu-delta opioid heterodimer inverse agonism; P35372+P41143; cell-based MOR-DOR heterodimer luminescence; inhibition, % at 9.3 µM; actives 0.21% (n = 340,000); AID 504357; in the data active means inhibition above about 22%, passing the limit was not always enough;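 further: 0% = cells with DMSO and 100% = wells without cells with DMSO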
HTR5A ag ctr: counter-screen for OPRM1-OPRD1 agonists: human HTR5A agonism | AID 504692 | HTR5A agonist assay, luminescence, cell-based | activation, % at 9.3 µM | actives 0.61% (n = 340,000) | P47898; in the data active means activation mostly above about 9.5%, no sharp cut-off; inactive means mostly below about 7.6%;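 further: 0% = cells with vehicle only and 100% = reference agonist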
The depositor's hits bear a star; . = no result given.

SMILES	MIN6 prolif	MOR-DOR ag	HTR5A inv ctr	V-ATPase pH	MOR-DOR inv ag	HTR5A ag ctr
O=C(NCC(=O)N1CCOCC1)c1ccc(Br)o1	-6.4	-0.4	-16.0	1.0	2.5	5.8
Cn1cccc1/C=C(/C#N)C(N)=S	0.0	-6.9	2.4	2.8	36.8*	-4.3
CCOC(=O)CCCNC(=O)COC(=O)c1cccc(F)c1	1.0	0.5	-0.7	-1.4	-2.3	2.8
CC(=O)Nc1ccc(S(=O)(=O)n2cnc(C)c2)cc1	-1.8	-2.0	16.8	-2.1	8.5	-7.0
N/C(Cc1ccc(Cl)cc1)=N\OC(=O)c1ccccc1	-2.7	1.6	4.0	1.5	-8.7	4.9
CCOC(=O)Cc1cnc(NC(=O)CSc2nc(N)cc(N)n2)s1	-2.4	1.7	17.6	-1.0	-7.8	-6.8
O=C(COc1ccc2ccc(=O)oc2c1)NCCCN1CCCC1=O	-1.5	-0.6	-8.2	-2.0	2.9	12.6*
O=C1CN(C(=O)COC(=O)CNS(=O)(=O)/C=C/c2ccccc2)c2ccccc2N1	-0.8	-2.5	14.2	-0.5	13.2	-5.8
CN(CC(=O)Nc1ccccc1Br)C(=O)c1ccccc1OCc1ccc(Cl)cc1	.	0.4	-42.2	-0.9	-1.8	15.2
Cc1ccc(CC2(c3ccccc3)NC(=O)NC2=O)cc1 (stereo not drawn)	.	-1.3	11.7	14.9*	6.7	-3.3
CC(=O)N(C(C)=O)N1C(=O)c2cccc3c(N4CCOCC4)ccc(c23)C1=O	-2.8	-3.3	-29.6	-3.7	15.2	10.8*
CCn1c(=O)c([N+](=O)[O-])c(Cl)c2ccccc21	-6.9	-7.3	18.6	20.5*	34.7*	-7.5
CSCC(C)N1CCC(CCC(=O)NC2CC2)CC1 (stereo not drawn)	-1.8	-3.9	8.6	-1.5	20.1	11.9*
O=C(O)c1ccc(CNS(=O)(=O)c2ccc3ccccc3c2)cc1	0.0	-0.5	-26.3	6.8	3.5	9.9*
O=C(O)C1CC=CCC1C(=O)NCCc1cccc(Cl)c1 (stereo not drawn)	-3.0	-0.1	-19.1	4.2	0.4	12.8*
CCCC(C(=O)c1ccccc1)n1cncn1 (stereo not drawn)	-1.0	-2.1	-27.1	-2.4	11.9	11.2*
Cc1ccccc1-n1c(SCc2cccc(F)c2)nc2[nH]ncc2c1=O	0.0	0.6	-47.6	1.2	-3.5	14.0*
CCC(=O)NC(c1ccc(N(C)C)cc1)c1c(O)ccc2ccccc12 (stereo not drawn)	-3.9	-1.9	11.7	-0.9	9.9	-4.5
O=S(=O)(O)c1nc2ccccc2n1Cc1cccc2ccccc12	1.0	.	.	.	.	.
CCCCn1c(N)c(N(CC)C(=O)c2cccc(F)c2)c(=O)[nH]c1=O	-1.3	0.5	-15.5	2.6	-3.8	-3.3
CNC(=S)NC1CC2CCCC(C1)N2Cc1ccc(C)cc1 (stereo not drawn)	-0.3	-0.7	-1.4	0.8	4.0	0.5
COc1ccc(CCNC(=S)N2CCN(S(=O)(=O)c3ccccc3)CC2)cc1	1.1	1.5	8.4	0.8	-7.9	-3.4
Fc1ccccc1-c1cc2ncccc2cn1	-3.8	-0.3	-0.2	4.0	1.5	4.3
CN(CC(=O)Nc1c(Cl)cccc1Cl)C(=O)c1ccc(-n2cncn2)c([N+](=O)[O-])c1	-1.1	1.1	-30.7	-2.0	-5.5	11.3*
O=C(Nc1ccc(N2CCN(C(=O)c3ccco3)CC2)c(Cl)c1)c1cc2ccccc2o1	-5.7	6.3	16.1	1.6	-37.5	14.2*
SMILES	MIN6 prolif	MOR-DOR ag	HTR5A inv ctr	V-ATPase pH	MOR-DOR inv ag	HTR5A ag ctr
CCCc1cc(=O)n2nc(N3CCC(C(=O)Nc4c(F)c(F)c(F)c(F)c4F)CC3)sc2n1	-5.0	-2.9	-7.5	0.0	14.4	-1.7
COc1cc(OC)cc(C(=O)Nc2ccccc2C(=O)NCc2cccnc2)c1	2.2	-1.9	2.1	-1.2	10.0	-0.8
COc1ccc(C(=O)O/N=C(\N)Cc2ccc(Cl)c(Cl)c2)cc1OC	0.0	22.2*	-143.3	-0.1	-126.5	42.0*
Cc1cccc(NS(=O)(=O)c2cccc3cccnc23)n1	0.1	-0.1	-40.0	3.5	0.3	13.4*
O=C1N/C(=C\c2ccc(O)cc2)C(=O)c2ccccc21	-5.7	5.8	17.5	-0.7	-33.1	12.0*
CCN(c1ccc(C)cc1C)S(=O)(=O)c1nnc(NC(=O)C(C)(C)C)s1	0.9	5.6	-38.3	2.0	-26.5	9.9*
CCCNS(=O)(=O)c1ccc(OCC(=O)Nc2ccc3c(c2)OCCO3)c(C)c1	-6.5	1.7	3.3	-2.8	-10.9	9.6*
CC(C)(C)C1CCc2sc(C(=O)NNC(=O)CCl)cc2C1 (stereo not drawn)	.	38.3*	-163.2	-2.7	-196.6	57.0*
COc1ccc(CN(C)C(=O)c2ccc(OCC(=O)Nc3cccc(C(F)(F)F)c3)c(OC)c2)cc1	.	.	.	0.3	.	.
Cc1ccc2c(c1)c1nnc(SCC(=O)Nc3ccc(N(C)C)cc3)nc1n2CC(=O)O	-2.2	0.3	-48.3	-0.1	-1.6	13.0*
COc1ccc(/C=C2\SC(=S)N(CCC(=O)NCCc3ccc(O)cc3)C2=O)cc1	-5.8	0.1	6.2	-3.3	-0.2	-5.7
CCCCS(=O)(=O)/C=C\C=C/S(=O)(=O)CCCC	-3.5	-7.4	-6.5	1.6	37.0*	2.5
CSc1ccc(/C=C(/NC(=O)c2ccco2)C(=O)N2CCCCCC2)cc1	0.2	-1.6	26.1	1.3	8.5	-0.8
CC(=O)n1cc(N(C(=O)CCl)c2ccc(C)cc2)c2ccccc21	-4.1	66.2*	4.3	-0.7	-339.0	54.5*
COc1ccc(C(=O)N=C2CCC(C#N)=C3c4cc(OC)c(OC)cc4CCN23)cc1	7.2*	-2.1	9.2	-0.3	13.2	0.9
CN=c1sc2c(n1C)C(=O)c1ccccc1C2=O	.	10.6	-20.3	-2.2	-51.9	5.3
Cc1ccc2oc(C(=O)Nc3nonc3C)c(C)c2c1	2.0	4.1	-0.8	1.7	-21.2	10.7*
Cc1[nH]c2ccccc2c1C(=O)CSc1n[nH]c(N)n1	-1.4	0.9	19.6	13.1*	-4.4	-0.7
CCOC(=O)CSC1=NC(=O)/C(=C/c2ccc(OC)cc2)S1	-3.2	-0.2	1.6	1.9	1.0	-0.9
COc1ccc(N(CC(=O)NCCSc2ccccn2)S(=O)(=O)c2ccccc2)cc1OC	-0.7	0.2	-15.3	-3.2	-1.3	4.1
CC(=O)Nc1ccc(S(=O)(=O)Nc2ccc(S(=O)(=O)Nc3nccs3)cc2)cc1	0.7	-0.8	-7.9	-5.0	4.5	2.8
CCOc1ccc(C(=O)NNC(=O)C2CC(=O)N(c3ccc(C)cc3)C2)cc1 (stereo not drawn)	4.0	0.1	-3.3	-0.3	-0.4	1.1
CC(=O)N(C1=C(Cl)C(=O)c2ccccc2C1=O)C1CCCCC1	-4.1	10.5	10.6	140.8*	-53.1	-1.5
COc1ccc(C2=NOC(C(=O)Nc3ccc4c(c3)OCCO4)C2)cc1OC (stereo not drawn)	0.8	-2.9	7.5	2.4	13.2	-2.1
